Measurements taken from PubChem BioAssay (NCI).
The panel holds about 79,000 compounds, 15% with a hit somewhere; the sample as a whole holds those more often. Active and inactive are the calls of the source. Rule as the data show it: active = growth inhibition above about 70%; inactive = the rest. Where a SMILES comes first, the peptide text is derived from it. The star is where a group is joined. Boc = CC(C)(C)OC(=O)*

Tests used:
[1] = NCI Yeast Anticancer Drug Screen. Data for the rad50 strain (AID 155);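 also: 0% = growth of vehicle-only cultures of the same strain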; details: S. cerevisiae rad50 strain growth inhibition; at 50.0 µM; active compounds read high
Method in brief: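 DNA repair mutant yeast, compound exposure, growth read-out; inhibition is taken relative to vehicle.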

[2] = NCI Yeast Anticancer Drug Screen. Data for the mec2-1 strain (AID 157); details: S. cerevisiae mec2-1 strain, at 50.0 µM, active compounds read high
Method in brief: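 Mutant yeast (mec2-1) grown with compound; growth inhibition relative to vehicle control reported.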

[3] = NCI Yeast Anticancer Drug Screen. Data for the sgs1 mgt1 strain (AID 161);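 also: 0% = growth of cultures given vehicle only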; details: S. cerevisiae sgs1 mgt1 strain, at 50.0 µM, active compounds read high
Method in brief: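 Compounds are added to genetically altered yeast, and growth is compared with cultures given vehicle alone to give percent inhibition.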

[4] = NCI Yeast Anticancer Drug Screen. Data for the cln2 rad14 strain (AID 165);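 also: 0% = growth equal to vehicle treated cultures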; details: S. cerevisiae cln2 rad14 strain, at 50.0 µM, active compounds read high
Method in brief: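 Readout is yeast growth inhibition versus vehicle-treated controls, using a strain with cln2 and rad14 alterations exposed to compound.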

[5] = NCI Yeast Anticancer Drug Screen. Data for the bub3 strain (AID 167); details: S. cerevisiae bub3 mutant strain, at 50.0 µM, active compounds read high
Method in brief: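 In this screen, a yeast mutant lacking normal mitotic checkpoint function is challenged with compound. Relative growth versus vehicle gives the inhibition value.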

[6] = NCI Yeast Anticancer Drug Screen. Data for the mlh1 rad18 strain (AID 175); details: S. cerevisiae mlh1 rad18 strain growth inhibition; at 50.0 µM; active compounds read high
Method in brief: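 Genetically defined yeast (DNA repair-deficient) exposed to compounds; growth inhibition determined relative to vehicle.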

Measured: growth inhibition

COC(=O)C(CC(=O)[C@H]1CC[C@H]2[C@@H]3CC[C@H]4C[C@@H](OC(C)=O)CC[C@]4(C)[C@H]3CC[C@]12C)OC(C)=O (stereo not given in full)
inactive: [1] 51.5% | [2] 40.9% | [3] 57.5% | [4] 53% | [5] -2.7% | [6] 44.2%

CCOCCOCCOC(=O)c1ccccc1O
inactive: [1] -6.75% | [2] 1.45% | [3] -4.4% | [4] -14.5% | [5] 11.2% | [6] 4.4%

Nc1ccc(Br)cc1C(=O)O
inactive: [1] 4.2% | [2] -1.15% | [3] -17.4% | [4] -3.2% | [5] 23.6% | [6] -3.3%

CC1(C(=O)O)C2CCC(C2)C1C(=O)O (stereo not given)
inactive: [1] 11.8% | [2] 5.8% | [3] -2.7% | [4] -46.1% | [5] 3.7% | [6] 3.35%

Cc1cc(C)c(C#N)c(SC(C(=O)Nc2cc(C(F)(F)F)ccc2Cl)c2ccccc2)n1 (stereo not given)
inactive: [1] 2.35% | [2] -13.2% | [3] 23.6% | [4] 19.1% | [5] 2.95% | [6] 8.25%

Cn1nc(-c2cccc(N)c2)cc1Cl
inactive: [1] -17.6% | [2] -10.4% | [3] 3.75% | [4] -39.5% | [5] -15.6% | [6] 2.95%

O=C1CC[C@@H](S(=O)(=O)c2ccccc2)[C@@H](/C=C/c2ccccc2)O1
inactive: [1] -26.8% | [2] -1.75% | [3] 7.15% | [4] -12.8% | [5] -10.7% | [6] -6.7%

CCCCOP(=O)(OCCCC)/C(C#N)=C/c1ccco1
inactive: [1] -67.7% | [2] -65.6% | [3] -50.1% | [4] -42.1% | [5] -29.8% | [6] -79.4%

CCC1COC(Nc2cccc3c2CCCC3)=N1 (stereo not given)
inactive: [1] -0.05% | [2] -6.7% | [3] -8.75% | [4] -30.4% | [5] 17.7% | [6] 4.55%

Cc1nnnn1-c1ccc2ccccc2c1
inactive: [1] -24.8% | [2] -24% | [3] -6.8% | [4] -20.6% | [5] -0.05% | [6] 4.45%

c1ccc2c(c1)Cc1c-2n[nH]c1-c1[nH]nc2c1Cc1ccccc1-2
inactive: [1] 26.6% | [2] 8.85% | [3] 34.8% | [4] 22.3% | [5] 16% | [6] 55.2%

N/C(=N\OC(=O)Nc1cccc(Cl)c1)C(Cl)(Cl)Cl
active: [1] 96.8% | [2] 99.5% | [3] 99.5% | [4] 96.3% | [5] 99.2% | [6] 99%

CCCCCCCCCCCCCCOc1ccc(OCCCCCCCCC)cc1
inactive: [1] 38.4% | [2] -14.9% | [3] 24.1% | [4] -13.8% | [5] 3.4% | [6] -13.9%

Cc1cc2nc(CC(=O)c3cccnc3)c(=O)[nH]c2cc1C
inactive: [1] 0.9% | [2] 3.05% | [3] 12.4% | [4] 18.3% | [5] -8.05% | [6] 15.8%

CCOC(=O)c1sc(SC)nc1NC(=O)c1ccc(Cl)cc1
inactive: [1] -26.6% | [2] 19.8% | [3] -49.6% | [4] 0.7% | [5] -2.55% | [6] -24.7%

C[C@H]1S[C@H](c2c(F)cccc2F)n2c1nc1ccccc12
inactive: [1] 9.5% | [2] -10.6% | [3] 43.8% | [4] -0.25% | [5] 26.6% | [6] 35%

O=C(O)C(CSC(c1ccccc1)(c1ccccc1)c1ccccc1)NSc1ccccc1[N+](=O)[O-] (stereo not given)
active: [1] 96.2% | [2] 97.2% | [3] 97.7% | [4] 96.5% | [5] 95.6% | [6] 97.8%

OC(CNc1ncccn1)(c1ccccc1)c1ccccc1
inactive: [1] -0.25% | [2] -24.8% | [3] -0.7% | [4] 13% | [5] 8.8% | [6] -17.1%

COCC(OC)C(Cl)C(=O)Nc1ccc(Br)cc1 (stereo not given)
inactive: [1] 14.6% | [2] 31.1% | [3] 15.2% | [4] -14.4% | [5] 28.9% | [6] 10.8%

O=C(Nc1ccc(F)cc1)Nc1ccc(F)cc1
inactive: [1] 3.4% | [2] -10.9% | [3] -3.25% | [4] -43.7% | [5] -32.9% | [6] -16.6%

CCNC(=O)Oc1cccc(NC(=O)CC)c1
inactive: [1] 3.2% | [2] -4.2% | [3] -0.25% | [4] -14.2% | [5] 3.65% | [6] 3.7%

COC(=O)C(CC(=O)c1cc2c(cc1I)OCO2)Cc1cc(OC)c(OC)c(OC)c1I (stereo not given)
inactive: [1] -22.9% | [2] -28.8% | [3] -29.8% | [4] -1.65% | [5] -2.45% | [6] -24.9%

CC(=O)N1CC(C)(C)c2c1cc(C)c(O)c2C
inactive: [1] 1.85% | [2] -47.9% | [3] -8.4% | [4] -7.8% | [5] 5.15% | [6] -1.8%

O=C(O)CCCC(=O)c1ccccc1
inactive: [1] 5% | [2] -8.65% | [3] 4.85% | [4] -9.05% | [5] -5.9% | [6] 20.1%

Cc1ccc(S(=O)(=O)NC(C)C(=O)O)cc1 (stereo not given)
inactive: [1] -1.5% | [2] -6.65% | [3] 4.9% | [4] 3.2% | [5] -7.65% | [6] 4.6%

CCC1(CC)C(=O)N(C(=O)c2ccccc2)N(C(=O)c2ccc(Cl)cc2)C1=O
inactive: [1] 20.9% | [2] 18.7% | [3] 34.5% | [4] 32.5% | [5] 46.8% | [6] -79.8%

CC(C)(C)OC(=O)NC(Cc1ccc(O)cc1)C(=O)N1CCCC1C(=O)O (stereo not drawn) (Boc-Tyr-Pro-OH; configuration not given here)
inactive: [1] -13% | [2] -11.3% | [3] -20.9% | [4] -10.2% | [5] -22.9% | [6] -23.1%

N#CCOc1ccc(Cl)cc1
inactive: [1] -10.7% | [2] -16.2% | [3] -13.1% | [4] -53.2% | [5] 1.8% | [6] -3.65%

CCCCN(C)C(=O)C1=C(C)NC(C)=C(C(=O)N(C)CCCC)C1
inactive: [1] -1.45% | [2] -26.4% | [3] -12.2% | [4] -20.3% | [5] -16.2% | [6] -58%

CC(=O)OC1CC(=O)OC(C)(C)C2CC(=O)C3(C)C(CCC4(C)C(c5ccoc5)OC(=O)C5OC543)C12C (stereo not given)
inactive: [1] 20.5% | [2] -18.3% | [3] 11.1% | [4] 2.85% | [5] -6.55% | [6] 21.1%

NC(=O)CCBr
inactive: [1] -15.3% | [2] 20.2% | [3] -5.45% | [4] -20.4% | [5] 1.3% | [6] -29.1%

O/N=C(\C(=N/O)Nc1ccc(-c2ccc(NC(=N/O)/C(=N\O)c3ccccc3)cc2)cc1)c1ccccc1
inactive: [1] 7.35% | [2] -43.4% | [3] -8.5% | [4] 1.45% | [5] -14.4% | [6] 1.1%

O=c1[nH]c2cc(Cl)c([N+](=O)[O-])cc2c2ccccc12
inactive: [1] 15.1% | [2] -7.35% | [3] 4.35% | [4] -42% | [5] -11.2% | [6] -0.25%

O=C(O)/C=C\C(=O)Nc1ccccc1Cl
inactive: [1] -12.8% | [2] -9.95% | [3] 10.9% | [4] 6.85% | [5] 13.4% | [6] -10.8%

C[n+]1cc(I)cc2ccccc21
inactive: [1] 3.85% | [2] -3.45% | [3] -9.55% | [4] -0.2% | [5] 4.05% | [6] 5.05%

COc1ccc(CCN2C(=O)C(=O)N(c3ccc([N+](=O)[O-])cc3)C2=O)cc1OC
inactive: [1] 22.6% | [2] 1.45% | [3] -13.3% | [4] 8.6% | [5] 0.95% | [6] 8.55%

CCC(C(=O)O)C(=O)O
inactive: [1] -16.9% | [2] -38.4% | [3] -23.7% | [4] 14.3% | [5] -7.75% | [6] 10.3%

CCOC(=O)C1=NN(c2ccccc2)C(=O)/C1=C\N1C(=S)NC(=O)/C1=C\c1cccc([N+](=O)[O-])c1
inactive: [1] 11.2% | [2] -11.6% | [3] 1.25% | [4] 31.3% | [5] -4.8% | [6] -4.8%

CC(C)=CCNc1nc(Cl)nc2nc[nH]c12
inactive: [1] -28.1% | [2] -8% | [3] -59% | [4] -14.5% | [5] -19.4% | [6] -67.7%

COc1ccc(C(C#N)C(=O)C(=O)Nc2ccc(Cl)cc2C)cc1OC (stereo not given)
inactive: [1] -19.9% | [2] 17.9% | [3] 24.6% | [4] -14.2% | [5] 2.65% | [6] 16.9%
